# Screens (PubChem BioAssay)
# Sampled rows, rich in hits. Any-hit rate of the full collection: about 18%.
# DT40 TDP1 CPT: DT40-hTDP1 cell growth loss with CPT | chicken DT40 Tdp1-/-;hTDP1 cells + 20 nM CPT, ATP luminescence, 48 h | Potency, µM (highest dose often 46.2 µM), for inactives: at the highest dose activity change, negative = growth inhibition, usual class: inhibitors | 420,000 compounds, 12% hits; note: nearly all actives have a fitted effect of over 55% in size
#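 Cell growth measured by CellTiter-Glo luminescence after a minimum 48 h, 37 C compound exposure with 20 nM CPT in Tdp1-knockout DT40 cells stably expressing hTDP1, seeded 400/well; qHTS titration format.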
# VDR inhibitor: blocks the human vitamin D receptor; 400,000 compounds, 0.93% hits; Potency, µM, for inactives: max response, negative = inhibition, actives largely listed as inhibitors; VDR-SRC2-3 peptide fluorescence polarization, 2 h; P11473
#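 The screen uses fluorescence polarization to detect compounds that interfere with recruitment of the SRC2-3 coactivator peptide to VDR; plates are read after 2 h at room temperature.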
# GCN5L2 inh: GCN5L2 (KAT2A) acetyltransferase inhibition. Potency, µM (highest dose often 58.9 µM), inactives show at the highest dose activity change, negative = inhibition, usual class: inhibitors. GCN5L2 HAT assay, ThioGlo1 CoA-SH fluorescence. 390,000 compounds, 0.21% hits. AID 504327. Q92830
#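 Free CoA generated was detected with ThioGlo1 (50uM) fluorescence at Ex340nm/Em540nm, read immediately and after 20 min at room temperature. Enzyme, 20 nM in HEPES pH 7.5 buffer, saw compounds 15 min before adding 75uM H3(1-25) peptide and 70uM acetyl-CoA.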
# PLK1 PBD inh: blocks phosphopeptide binding to human PLK1 polo-box domain. P53350. Plk1 PBD binding of FITC phosphopeptide, fluorescence polarization. Potency, µM, for the others: max response, negative = inhibition, actives largely listed as inhibitors. 360,000 compounds, 2.8% hits; note: series mostly up to about 57 µM; nearly all actives have a fitted effect of over 65% in size
# Target sequence (P53350 whole entry, looked up, the tested form may be a part): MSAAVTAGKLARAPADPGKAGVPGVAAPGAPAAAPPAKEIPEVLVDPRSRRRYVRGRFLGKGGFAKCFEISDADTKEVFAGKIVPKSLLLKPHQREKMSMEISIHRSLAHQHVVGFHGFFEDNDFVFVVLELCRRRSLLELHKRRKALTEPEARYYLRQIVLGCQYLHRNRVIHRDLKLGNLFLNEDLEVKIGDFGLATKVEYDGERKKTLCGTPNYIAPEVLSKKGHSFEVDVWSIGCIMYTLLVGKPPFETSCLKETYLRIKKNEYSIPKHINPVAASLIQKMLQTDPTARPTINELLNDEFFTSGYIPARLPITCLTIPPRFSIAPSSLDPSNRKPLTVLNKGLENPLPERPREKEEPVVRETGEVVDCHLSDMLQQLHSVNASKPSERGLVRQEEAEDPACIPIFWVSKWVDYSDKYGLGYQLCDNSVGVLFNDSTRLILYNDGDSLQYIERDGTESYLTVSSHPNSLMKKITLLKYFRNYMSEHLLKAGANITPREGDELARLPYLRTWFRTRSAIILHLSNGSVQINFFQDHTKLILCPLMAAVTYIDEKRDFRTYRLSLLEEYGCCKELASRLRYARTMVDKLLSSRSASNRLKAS
# TDP1 block: inhibitors of human tyrosyl-DNA phosphodiesterase TDP1; recombinant TDP1, AlphaScreen DNA substrate cleavage; Potency, µM (doses to about 130 µM), for inactives: at the highest dose activity change, negative = inhibition, hits mostly inhibitors; 350,000 compounds, 0.28% hits; note: nearly all actives have a fitted effect of over 40% in size
#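 Recombinant human Tdp1 (E. coli-expressed, 1 nM final) preincubated with compounds 15 min at room temperature, then 5'-biotin/3'-phosphotyrosine-FITC DNA substrate (15 nM final) added for 5 min. AlphaScreen beads (10 ug/ml final) added 10 min; cleavage lowers signal.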
# DT40 TDP1 no CPT: qHTS for Inhibitors of human tyrosyl-DNA phosphodiesterase 1 (TDP1): qHTS in cells in absence of CPT. 420,000 compounds, 15% hits. AID 686978, 2013. Potency, µM (doses to about 46.2 µM), for the others: at the top dose activity change, negative = growth inhibition, hits mostly inhibitors. DT40 Tdp1-/- hTDP1 cells, no CPT, ATP luminescence, 48 h; note: nearly all actives have a fitted effect of over 55% in size
#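 Camptothecin absent (DMSO only). Human TDP1-complemented DT40 knockout cells, 400 cells/well, 37 °C for minimum 48 hr; ATP measured via CellTiter-Glo, 30 min dark incubation, luminescence.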
# An asterisk follows results filed as active; ? = inconclusive; . = not tested or not shown; ! = repeats disagree; [ ] = dose if it differs, or a comment. Calls come from the whole dose curve; as a rule, active = well fitted curve in the direction sought with a large enough effect; inconclusive = small, poorly fitted or top-dose-only effect, or another doubt; inactive = no such curve, though single readings can be large; an effect the other way counts as inactive or inconclusive. % is set by controls: 0 for no effect and ±100 for the full control effect; potency is the fitted concentration of half-maximal effect.
SMILES,DT40 TDP1 CPT,VDR inhibitor,GCN5L2 inh,PLK1 PBD inh,TDP1 block,DT40 TDP1 no CPT
CS(=O)c1ccccc1-c1nc(-c2cccc(Cl)c2)no1 (configuration not stated),?,-9.5%,-4.7%,26.7µM*,-2.9%,16.4µM*
O=C(CN1C(=O)NC2(CCc3ccccc32)C1=O)NCc1ccc(F)cc1 (configuration not stated),-4.2%,-18.0%,-0.1%,-5.9%,11.5%,-2.1%
Cn1c(=O)c2c([nH]c(=O)n2Cc2ccc(Cl)cc2Cl)n(C)c1=O,2.1%,-10.6%,-3.8%,.,.,7.7%
O=C(NCCc1ccccc1)C1CCCN1C(=O)Nc1ccc(F)cc1 (configuration not stated),?,-31.6%,6.4%,18.9µM*,2.1%,14.6µM*
O=c1[nH]c2c(-c3nc(-c4ccc(Cl)cc4)cs3)c(O)cn2c2ccccc12,3.98µM*,.,.,.,.,2.82µM*
COc1ccc(-c2nc3c4ccccc4ccn3c2Cc2ccccc2)cc1OC,?,.,.,8.5%,.,16.4µM*
O=C(CSc1nc2c(c(=O)n1-c1ccccc1)SCC2)N1CCOCC1,-6.1%,1.9%,-2.8%,-2.5%,0.0%,7.5%
O=C(CN1C(=O)CSc2ccc(S(=O)(=O)N3CCOCC3)cc21)NCCCN1CCc2ccccc2C1,-19.7%,-11.4%,-3.4%,-14.1%,-5.3%,?
COc1ccccc1Cc1nc2ccccc2nc1SCC(=O)Nc1ccc2c(c1)OCO2,-0.1%,11.6%,-3.6%,.,0.0%,-16.0%
Cc1nc2ccccc2n1CCCOc1ccccc1,?,12.0%,-0.3%,0.7%,5.5%,23.1µM*
CCN(CC)S(=O)(=O)c1ccc(N2CCOCC2)c(NC(=O)Cc2cccc3ccccc23)c1,?,-4.0%,-10.9%,0.2%,8.5%,16.4µM*
O=C1OCCC1Sc1nnc(-c2ccc(O)cc2)o1 (configuration not stated),-7.2%,11.3%,-3.4%,26.7µM*,-6.2%,-8.9%
O=[N+]([O-])c1cccc(NC(=S)Nc2nc(-c3ccc(Cl)cc3Cl)cs2)c1,.,.,-15.7%,.,2.8%,.
CCc1nc2ccc(C(=O)NCc3ccc(OC)cc3)cn2c1N(C)C(=O)Cc1ccccc1,?,.,.,-9.8%,.,20.6µM*
Cc1c(CC(=O)NCc2ccccc2Cl)c(=O)oc2cc(O)ccc12,?,8.3%,-22.8%,.,2.5%,-26.9%
OC(c1ccc(F)c(F)c1)c1nc(-c2cccc(C(F)(F)F)c2)cs1 (configuration not stated),16.4µM*,.,.,-7.3%,.,?
CC(=O)Oc1ccc2nonc2c1OC(C)=O,5.62µM*,1.41µM*,.,.,-10.3%,5.62µM*
Cc1ccc(Cl)cc1NC(=O)COC(=O)CSc1ccccc1,0.4%,-16.5%,-2.0%,-6.9%,-3.5%,-17.0%
CCC(=O)c1ccc(N2CCN(C(=O)c3ccc(F)cc3)CC2)c(F)c1,20.6µM*,-0.7%,-7.7%,1.6%,-12.0%,10.3µM*
CCCSc1ncc(Cl)c(C(=O)Nc2sc3c(c2C(=O)NCC)CCCC3)n1,?,-7.8%,0.6%,.,-1.2%,?
COc1ccc(OC)c(-c2ccnc(-n3ncc(C(=O)N(C)CCc4ccccn4)c3C)n2)c1,-10.0%[9.04 µM],.,.,.,.,-13.5%
Cc1ccc(-n2c(N)c(C(N)=O)sc2=S)c(C)c1,?,89.1µM*,-17.0%,6.7µM*,-3.1%,25.9µM*
NC(=O)NC(CC(=O)OCC(=O)Nc1nnc(-c2ccccc2)o1)c1ccc(Cl)cc1 (configuration not stated),2.5%,.,.,-10.8%,.,3.4%
CC(C)(C)c1ccc(S(=O)(=O)N2CCCCC2C(=O)NCc2ccccn2)cc1 (configuration not stated),23.1µM*,7.7%,-3.7%,-10.8%,2.2%,?
O=C(C[C@H]1C/C=C\C[C@@H](Cc2ccc(F)cc2)C(=O)OC[C@H]2CCCN2C1=O)N[C@H](CO)Cc1ccccc1,?,10.7%,-5.2%,-7.0%,-0.6%,?
CCOC(=O)C1=CCN(S(=O)(=O)c2ccc(C)cc2)C1c1cccc(Cl)c1 (configuration not stated),?,.,.,-22.6%,.,23.1µM*
